PfHsp40 yeast: compounds rescuing yeast from Plasmodium falciparum HSP40 toxicity; S. cerevisiae expressing PfHsp40, growth rescue, ATP luminescence; growth rescue, % at 12.5 µM; 340,000 compounds, 0.68% hits; AID 504582; in the data active = growth rescue above about 28%, passing the limit was not always enough;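 also: yeast W303a lacking pdr1 and pdr3 grown in galactose medium; growth measured after three days at 30 °C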
Sa RN4220 lethal: S. aureus RN4220 growth inhibition; OD600, 16 h; inhibition, % (test concentration not listed); 330,000 compounds, 0.33% hits; AID 1259311; in the data active = inhibition above about 85%;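 also: plate controls were untreated cells for no effect and reference antibiotic for full effect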
TcdB inh: blocks C. difficile toxin B glycohydrolase activity. P18177. TcdB glycohydrolase enzymatic assay, plate reader. 350,000 compounds, 0.24% hits. inhibition, % at 9.99 µM; in the data active = inhibition above about 10%
Target sequence (P18177 whole entry, looked up): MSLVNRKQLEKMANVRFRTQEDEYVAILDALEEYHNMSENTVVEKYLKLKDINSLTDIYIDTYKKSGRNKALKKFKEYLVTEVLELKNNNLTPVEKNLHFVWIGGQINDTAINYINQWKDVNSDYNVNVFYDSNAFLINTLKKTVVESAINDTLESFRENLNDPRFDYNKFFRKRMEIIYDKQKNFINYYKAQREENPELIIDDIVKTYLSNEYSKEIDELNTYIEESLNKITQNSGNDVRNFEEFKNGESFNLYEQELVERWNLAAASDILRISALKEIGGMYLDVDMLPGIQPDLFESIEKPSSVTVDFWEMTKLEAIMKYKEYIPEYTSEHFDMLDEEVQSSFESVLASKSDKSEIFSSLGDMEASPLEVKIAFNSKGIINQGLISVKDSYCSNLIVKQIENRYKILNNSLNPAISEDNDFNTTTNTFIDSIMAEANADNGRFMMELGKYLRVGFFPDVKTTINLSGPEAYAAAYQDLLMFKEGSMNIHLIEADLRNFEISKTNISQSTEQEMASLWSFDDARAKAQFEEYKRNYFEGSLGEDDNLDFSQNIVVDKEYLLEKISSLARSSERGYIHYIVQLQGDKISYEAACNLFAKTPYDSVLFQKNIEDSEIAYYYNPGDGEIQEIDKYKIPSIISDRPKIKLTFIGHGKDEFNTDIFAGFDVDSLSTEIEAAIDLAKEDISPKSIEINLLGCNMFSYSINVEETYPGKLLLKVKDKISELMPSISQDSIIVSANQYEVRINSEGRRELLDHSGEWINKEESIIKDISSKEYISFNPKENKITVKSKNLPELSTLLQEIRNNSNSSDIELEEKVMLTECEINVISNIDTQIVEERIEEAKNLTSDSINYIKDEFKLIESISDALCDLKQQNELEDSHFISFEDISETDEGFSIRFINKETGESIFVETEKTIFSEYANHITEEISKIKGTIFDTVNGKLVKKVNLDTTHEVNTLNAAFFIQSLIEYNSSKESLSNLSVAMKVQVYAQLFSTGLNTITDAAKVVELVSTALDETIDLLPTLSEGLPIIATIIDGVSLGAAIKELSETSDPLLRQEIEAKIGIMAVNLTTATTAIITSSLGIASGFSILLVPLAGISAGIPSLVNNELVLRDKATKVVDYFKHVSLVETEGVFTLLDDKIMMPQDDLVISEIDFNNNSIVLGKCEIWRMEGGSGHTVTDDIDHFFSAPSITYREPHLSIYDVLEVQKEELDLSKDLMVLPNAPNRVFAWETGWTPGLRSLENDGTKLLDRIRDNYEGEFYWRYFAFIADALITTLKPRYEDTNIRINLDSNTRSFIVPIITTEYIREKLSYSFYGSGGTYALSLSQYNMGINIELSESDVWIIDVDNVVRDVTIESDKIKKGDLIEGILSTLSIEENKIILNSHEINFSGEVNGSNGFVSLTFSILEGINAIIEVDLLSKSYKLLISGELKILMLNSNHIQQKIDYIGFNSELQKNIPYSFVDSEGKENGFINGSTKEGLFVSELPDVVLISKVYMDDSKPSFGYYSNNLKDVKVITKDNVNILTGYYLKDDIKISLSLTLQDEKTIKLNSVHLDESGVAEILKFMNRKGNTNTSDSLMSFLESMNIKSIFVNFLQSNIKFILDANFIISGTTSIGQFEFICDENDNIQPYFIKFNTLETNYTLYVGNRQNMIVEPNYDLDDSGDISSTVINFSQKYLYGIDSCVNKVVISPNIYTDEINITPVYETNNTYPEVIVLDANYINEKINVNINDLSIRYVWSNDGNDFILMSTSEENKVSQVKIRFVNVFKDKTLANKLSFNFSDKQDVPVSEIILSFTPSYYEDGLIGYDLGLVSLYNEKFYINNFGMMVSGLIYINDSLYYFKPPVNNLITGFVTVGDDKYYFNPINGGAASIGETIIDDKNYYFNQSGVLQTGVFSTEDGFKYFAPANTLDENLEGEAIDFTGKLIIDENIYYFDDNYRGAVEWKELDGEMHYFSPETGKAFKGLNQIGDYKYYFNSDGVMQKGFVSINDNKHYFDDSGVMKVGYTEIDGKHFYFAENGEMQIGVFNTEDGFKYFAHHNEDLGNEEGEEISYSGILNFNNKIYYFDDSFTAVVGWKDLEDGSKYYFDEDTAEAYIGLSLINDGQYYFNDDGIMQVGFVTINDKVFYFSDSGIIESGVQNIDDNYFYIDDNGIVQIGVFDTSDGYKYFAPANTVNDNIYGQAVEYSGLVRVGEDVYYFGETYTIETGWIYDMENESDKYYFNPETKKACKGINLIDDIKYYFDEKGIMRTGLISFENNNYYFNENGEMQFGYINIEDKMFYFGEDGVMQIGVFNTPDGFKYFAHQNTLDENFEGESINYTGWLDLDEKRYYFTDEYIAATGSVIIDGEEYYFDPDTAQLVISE
ugtP null kill: growth inhibition of S. aureus ugtP deletion strain; S. aureus RN4220 ugtP deletion, OD600 growth, 16 h; growth inhibition, % (concentration not given with the values); 330,000 compounds, 0.54% hits; in the data active = growth inhibition above about 68%;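 also: plate controls were untreated wells for no effect and antibiotic for full effect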
PrP UTR inh: suppresses PrP 5' UTR mRNA reporter expression | cell-based PrP 5' UTR mRNA reporter, plate reader | 340,000 compounds, 0.35% hits | inhibition, % (no concentration beside the values); in the data active = inhibition above about 52%; also: 0 = median of the neutral control wells
An asterisk follows results filed as active; . = no result given. Rows were chosen to be rich in hits. Some 1.2% of all compounds tested hit in one or more screens of this group.

SMILES	PfHsp40 yeast	Sa RN4220 lethal	TcdB inh	ugtP null kill	PrP UTR inh
O=C(NC(=S)N1CCc2ccccc21)c1ccc(Br)o1	36*	4	1	0	-18
CN1CCN(C(=O)C[C@H]2CC[C@H]3[C@@H](COC[C@H](O)CN3CC3CCCCC3)O2)CC1	.	.	0	.	.
COC(=O)C(C)NC(=S)N1CCN(c2c(F)cc3c(=O)c(C(=O)O)cn(C4CC4)c3c2OC)CC1C (stereo not drawn)	0	100*	1	100*	-25
O=C(Nn1c(=O)[nH]c2ccsc2c1=O)c1ccccc1	-1	98*	.	100*	-1
O=C1CCCc2cc3c(cc21)CCCC3	33*	5	-1	-2	-19
CCCNC(=O)C[C@@H]1CC[C@@H]2[C@@H](COc3ccc(NC(=O)C4CCOCC4)cc3C(=O)N2C)O1	.	.	0	.	.
N#CC(C#N)=C(Nc1ccc(F)cc1)SCc1cccc(F)c1	-3	99*	.	98*	-4
O=C(CSc1nnc(-c2ccncc2)o1)N1CCCCCC1	0	3	18*	20	-21
COc1ccc(NC(=O)Nc2ccc3c(c2)[C@H]2C[C@H](CC(=O)O)O[C@@H](CO)[C@H]2O3)cc1	.	.	-1	.	.
CCCCCCCCn1c2c(c(=N)c3ccccc31)CCC2	0	98*	0	98*	-19
CCOC(=O)c1sc(NC(=O)c2ccc(S(=O)(=O)N3CCCCCC3)cc2)nc1-c1ccccc1	50*	1	-3	5	-20
Oc1ccc(Br)cc1-c1nc2cnccn2c1NC1CCCC1	9	-4	.	-20	-6
CSCCOC(=O)COc1ccc(C=NNC(=O)c2nn(C)cc2Cl)cc1	.	3	.	11	.
O=[N+]([O-])c1ccc(C[n+]2cccc3c4ccccc4ccc32)cc1	-2	-3	1	-4	-56
CN1/C(=C/c2cc[n+](C)c3ccccc23)C=Cc2ccccc21	-1	100*	.	96*	-8
COc1ccc(S(=O)(=O)Nc2ccc3c(c2)C(=O)N([C@H](C)CO)C[C@H](C)[C@@H](CN(C)Cc2ccncc2)O3)cc1	.	.	-2	.	.
C/C=C/c1ccc([C@H]2[C@@H](CO)N(Cc3cncnc3)C23CN(C(=O)CC2CC2)C3)cc1	.	.	0	.	.
O=[N+]([O-])c1ccc(O)c(-c2nc(-c3ccccc3)c(-c3cccs3)[nH]2)c1	0	87*	.	85*	-3
CC(C)[C@@H]1CN=C(N)N1C[C@@H]1CCCN1C[C@H](C)N1C[C@@H](Cc2ccccc2)N(CCc2ccc(Cl)c(Cl)c2)C1=N	4	101*	.	100*	0
O=S(=O)(c1ccc(Cl)cc1)N1c2ccccc2Oc2nc3ccccc3nc21	-2	1	.	4	-16
CCCc1cc(=O)n(-c2nc3ccccc3s2)[nH]1	-1	15	-2	9	-9
O=C(NCc1ccccc1)C1Cc2c(-c3cccc(F)c3)ccnc2O1 (stereo not drawn)	.	.	11*	.	.
O=C(O)c1cccc(NN=Cc2cccs2)c1	.	-6	.	20	.
COc1ccccc1NC(=O)CCSCCC(=O)Nc1ccccc1OC	45*	4	.	0	-19
CO[C@H]1CN(C)C(=O)c2cc(NC(C)=O)ccc2OC[C@@H](C)N(C(=O)C2CCC2)C[C@@H]1C	.	.	0	.	.
SMILES	PfHsp40 yeast	Sa RN4220 lethal	TcdB inh	ugtP null kill	PrP UTR inh
COc1ccc(-c2ccc(/C=C3/C(=N)N4C=CSC4=NC3=O)o2)c([N+](=O)[O-])c1	-2	21	.	94*	-43
COc1ccc(C2=NN(c3ccc(C(=O)O)cc3)C(c3ccc(OC)c(OC)c3)C2)cc1 (stereo not drawn)	112*	13	0	-5	3
C[C@@H]1CN([C@@H](C)CO)S(=O)(=O)c2ccc(C#CC(C)(C)O)cc2O[C@H]1CN(C)Cc1ccc(F)cc1	.	.	0	.	.
O=[N+]([O-])c1cc(C(F)(F)F)ccc1NCCc1c[nH]c2ccc(O)cc12	484*	4	.	12	-28
CC(=O)c1ccc(N2CCN(C(=O)c3cc(-c4ccc5c(c4)OCO5)nc4ccccc34)CC2)cc1	0	-10	.	101*	-21
S=C(NNc1ccc2ccccc2c1)NC1CCCCC1	244*	2	.	13	-25
O=C(/C(N=Nc1cccc(C(F)(F)F)c1)=C(/O)c1cccs1)C(F)(F)F	195*	81	2	85	-57
NS(=O)(=O)c1ccc(NN=Cc2ccccc2C(=O)O)c([N+](=O)[O-])c1	.	9	.	6	.
Cc1ccc(C)c(NC(=O)C(OC(=O)c2ccc(CO)cc2)c2ccccc2)c1 (stereo not drawn)	0	-3	1	-3	-9
Cc1cc(C)cc(N=c2c([N+](=O)[O-])nn(-c3cccc(Cl)c3)n2O)c1	-1	88*	.	84	-26
CCCNC(=O)CC(NS(=O)(=O)c1ccc(Cl)cc1)c1ccco1 (stereo not drawn)	124*	3	.	1	-11
O=C(CSc1nnc(-c2ccccc2)n1Cc1ccccc1)N1CCOCC1	1	3	.	-2	-7
CCOc1ccc(CCNC(=O)c2c(C)noc2C)cc1OCC	43*	1	3	2	-18
CC1Cc2ccccc2N1C(=S)NC(=O)c1cccc(Br)c1 (stereo not drawn)	146*	57	.	85	8
CCCCn1c2c(c(=N)c3ccccc31)CCC2	0	2	2	-3	-15
CC(C)(C)OC(=O)C[C@H]1C/C=C\C[C@H](CC(=O)NCCO)C(=O)N2CCC[C@@H]2COC1=O	41*	.	0	.	-4
Cc1cc(N/N=C/c2ccc(O)cc2)c2cccc(C)c2n1	-1	.	11*	.	-21
O=C(CC(=O)Nc1ccc(Cl)cc1)NN=Cc1cccc(F)c1	.	2	.	13	.
COc1cc(/C(C)=N/NC(=O)CSc2nnc(C)s2)ccc1O	5	.	11*	.	-29
CCNC(=S)NNC(=O)c1csc2c1CCCC2	-1	5	0	17	-15
Cc1noc(C)c1NC(=O)N(C)C[C@@H]1Oc2c(NC(=O)Nc3ccc4c(c3)OCO4)cccc2C(=O)N([C@H](C)CO)C[C@H]1C	.	.	0	.	.
C/C(=N\NC(=S)NCCc1ccccc1)c1cccs1	96*	.	.	.	-6
c1ccc2[nH]c(-c3ccc4c(c3)OCO4)nc2c1	.	-1	11*	0	.
Cc1ccc(CNC(=O)COC(=O)c2ccc(Cl)c(N)c2)cc1	0	6	3	-2	-13
O=C(C=Cc1ccc(Cl)cc1)c1ccc([N+](=O)[O-])o1	.	79	.	99*	.
O=C(NC[C@H]1CC[C@H]2[C@H](CN2Cc2cc(-c3ccccc3)on2)O1)c1ccc2c(c1)OCO2	.	.	0	.	.
O=c1cc(CO)oc(C(Nc2ccccn2)c2cccc(F)c2)c1O (stereo not drawn)	-1	2	-7	10	-29
O=C(Nc1nnc(-c2ccc3c(c2)CCCC3)o1)C1CCCCC1	0	5	0	2	-7
CCOC(=O)Cn1c(C(F)(F)F)nc2nc(Cl)c(Cl)nc21	-1	.	12*	.	-22

Bioassay records: PubChem BioAssay, several laboratories
